From PubChem BioAssay (NCATS)
Records with an inconclusive call do not appear. A call without a number means that no potency is given here. Unmarked numbers belong to inactive results. Activity calls are given as the source filed them. Calls come from the whole dose curve; as a rule, active = well fitted activation curve with a large enough effect; inconclusive = small, poorly fitted or top-dose-only effect; inactive = flat fitted curve, though single readings scatter. Where a SMILES comes first, the peptide text is derived from it. The star is where a group is joined. AFC = O=c1cc(C(F)(F)F)c2ccc(N*)cc2o1

Test: Primary redox qHTS assay for identification of artifact compounds. (AID 1845223)
Settings: Amplex Red/HRP redox cycling with DTT, fluorescence; series mostly up to 53.8 µM
In short: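 Amplex Red (25 uM) and HRP (250 mU/mL) in HBSS, with compounds for 15 min, then 250 uM DTT for 30 min, room temperature, dark. Fluorescence 525/598 nm read; normalized to DMSO and 10 uM DA3003; Hill fit.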

Compound | redox activity (% of DA3003) | Potency
CC1(C)CC2C3=CCC4C5(C)CCC(OC6OC(CO)C(O)C(OC7OC(CO)C(O)C(OC8OC(CO)C(O)C(OC9OC(COC%10OC(CO)C(O)C(O)C%10O)C(O)C(O)C9O)C8O)C7O)C6O)C(C)(C)C5CCC4(C)C3(C)CCC2(C(=O)O)CC1O (stereo not given) | 10.1% [at 11.5 µM] | –
COC1=CC(=O)O[C@@H](/C=C/c2ccccc2)[C@@H]1O | – | inactive
NC(=O)c1ccc(OCC2NC(=O)C3CCCN3C2=O)cc1 (stereo not given) | – | inactive
CN1CCC(c2c[nH]c3ccc(NC(=O)c4ccc(F)cc4)cc23)CC1 | – | inactive
O=C1NC(=Nc2ccccc2F)S/C1=C\c1ccc(C(=O)O)cc1 | – | inactive
CC[C@H]1OC(=O)[C@H](C)[C@@H](O[C@H]2C[C@@](C)(OC)[C@@H](O)[C@H](C)O2)[C@H](C)[C@@H](O[C@@H]2O[C@H](C)C[C@H](N(C)C)[C@H]2O)[C@@](C)(O)C[C@@H](C)[C@@H]2N[C@@H](COCCOC)OC([C@H]2C)[C@]1(C)O | – | inactive
CCC1CC2C(C)=CC3CCCCC3C2(C)C2(OC(=O)C(C)(O)OC2=O)O1 (stereo not given) | – | inactive
c1nc(NC2CCCCCC2)c2cc(CNC[C@H]3CCCO3)sc2n1 | – | inactive
C=C1C(=O)OC2CC(C)=C(C(C)CCCO[C@@H]3O[C@H](CO)[C@@H](O)[C@H](O)[C@H]3O)C(O)C12 (stereo not given in full) | – | inactive
CC(=O)N[C@@H](CC(C)C)C(=O)N[C@@H](CCC(=O)O)C(=O)N[C@@H](CCC(=O)O)C(=O)N[C@@H](CC(=O)O)C(=O)Nc1ccc2c(C(F)(F)F)cc(=O)oc2c1 (Ac-LEED-{AFC}) | – | inactive
